The values that follow come from PubChem BioAssay (NCI).

Test systems include NCI-H23 lung; NCI-H226 lung; NCI-H322M lung; HOP-62 NSCLC; NCI-H460 lung; HOP-92 NSCLC; NCI-H522 lung; A549/ATCC NSCLC; 786-0 renal; COLO 205 colon; DU-145 prostate; K-562 leukemia; MALME-3M melanoma; MDA-MB-231 breast; SF-268 CNS; SF-295 CNS; SF-539 CNS; UACC-257 melanoma; M14 melanoma.
Common to all, as to assay: NCI-60 one-dose screen, 48 h (100 = growth as untreated, 0 = no growth, -100 = all killed)
Details in all cases: 10 µM unless noted

Structures are written as SMILES. The panel holds about 83,000 compounds, 20% with a hit somewhere; the sample as a whole holds those more often.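 Activity criterion: percent growth below 10, measured after cells in 96-well plates were exposed to a single compound concentration for 48 hours.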 A number with no mark means an inactive call. Active and inactive are the calls of the source.

For the compound `COc1ccc(-c2nc(N/N=C/c3cccc(Br)c3)nc(N3CCOCC3)c2C#N)cc1`, the growth in the assay on NCI-H23 lung is 103%; in the assay with NCI-H226 lung, 75.8%; in the assay on NCI-H322M lung it was 88.5%; in the assay with HOP-62 NSCLC, 79.1%; in the assay with NCI-H460 lung, 31.8%; in the assay on HOP-92 NSCLC it was 82%. Further, the growth in the assay with NCI-H522 lung is 70.6%; in the assay on A549/ATCC NSCLC, 62.2%; with 786-0 renal, 35.6%; in the assay on COLO 205 colon it was 40.8%; in the assay on DU-145 prostate, 49.8%; with K-562 leukemia it was 3.14% (active). Besides, the growth in the assay with MALME-3M melanoma was 7.31% (active); in the assay on MDA-MB-231 breast it was 72.2%; with SF-268 CNS, 81.4%; with SF-295 CNS it was 54.2%; in the assay with SF-539 CNS it was 55.9%; with UACC-257 melanoma, -17.9% (active). Further, the growth in the assay on M14 melanoma was 24.8%.
With `COc1nc(N)nc(-n2c(-c3ccc(C)cc3)nc3ccccc32)c1NCc1ccc(C)cc1`, the growth in the assay with NCI-H23 lung was 95.6%; in the assay on NCI-H226 lung it was 89%; in the assay on NCI-H322M lung it was 90.2%; in the assay on HOP-62 NSCLC, 86.5%; in the assay on NCI-H460 lung, 105%; in the assay with HOP-92 NSCLC, 78.2%. Also, the growth in the assay on NCI-H522 lung is 79.9%; with A549/ATCC NSCLC, 78.4%; in the assay with 786-0 renal it was 90.3%; with COLO 205 colon, 108%; in the assay with DU-145 prostate, 103%; in the assay on K-562 leukemia, 87.2%. The growth in the assay on MALME-3M melanoma is 105%; in the assay on MDA-MB-231 breast it was 80.4%; with SF-268 CNS it was 94.9%; with SF-295 CNS it was 92.8%; in the assay on SF-539 CNS it was 98.3%; in the assay with UACC-257 melanoma, 100%. Further, in the assay on M14 melanoma, the growth is 95.6%.
As for `COc1cc(COC(=O)CCCCC[P+](c2ccccc2)(c2ccccc2)c2ccccc2)c(OC)c2c1OCO2`, the growth is 51.9% in the assay on NCI-H23 lung; 67.6% with NCI-H226 lung; 84.1% with NCI-H322M lung; 79.2% in the assay with HOP-62 NSCLC; 64.5% with NCI-H460 lung; 20.1% in the assay with HOP-92 NSCLC. Further, the growth is 50.2% with NCI-H522 lung; 81.2% in the assay with A549/ATCC NSCLC; 91.9% in the assay on 786-0 renal; 71.4% in the assay on COLO 205 colon; 83.5% in the assay on DU-145 prostate; 19.4% with K-562 leukemia. Further, the growth is 5.27% (active) with MALME-3M melanoma; 70.2% in the assay on MDA-MB-231 breast; 75.1% in the assay with SF-268 CNS; 76.9% in the assay with SF-295 CNS; 78.2% in the assay on SF-539 CNS; 15.6% with UACC-257 melanoma. In addition, the growth in the assay with M14 melanoma is 43.3%.
Regarding `O=C1NC(=S)NC(=O)C1=Cc1cn(Cc2ccccn2)c2ccccc12`, the growth was 77.9% with NCI-H23 lung; 86.7% in the assay with NCI-H226 lung; 95.5% in the assay with NCI-H322M lung; 53.6% in the assay with HOP-62 NSCLC; 10.7% with NCI-H460 lung; 66.9% with HOP-92 NSCLC. For the same compound, the growth with NCI-H522 lung is 76.6%; in the assay on A549/ATCC NSCLC, 66.2%; in the assay on 786-0 renal it was 43.9%; in the assay on COLO 205 colon, 58.4%; in the assay on DU-145 prostate, 76.8%; with K-562 leukemia it was 26.4%. Moreover, the growth in the assay with MALME-3M melanoma was 85.1%; in the assay on MDA-MB-231 breast, 53.3%; with SF-268 CNS, 59.6%; in the assay on SF-295 CNS it was 73.6%; in the assay on SF-539 CNS, 60.7%; in the assay on UACC-257 melanoma, 87.8%. Moreover, in the assay on M14 melanoma, the growth is -61.2% (active).
`COc1ccc(-c2cnc(N)nc2-c2ccc(OC)cc2O)cc1`: the growth with NCI-H23 lung was 92.5%; in the assay with NCI-H226 lung it was 99.8%; in the assay with NCI-H322M lung, 90.4%; in the assay with HOP-62 NSCLC it was 110%; in the assay on NCI-H460 lung it was 89.8%; in the assay on HOP-92 NSCLC it was 57.8%. The growth with NCI-H522 lung is 79.6%; in the assay on A549/ATCC NSCLC it was 93.1%; in the assay on 786-0 renal, 90%; with COLO 205 colon, 113%; with DU-145 prostate, 99.2%; in the assay with K-562 leukemia, 80.4%. Moreover, the growth in the assay with MALME-3M melanoma is 126%; in the assay on MDA-MB-231 breast, 99.4%; in the assay with SF-268 CNS, 107%; with SF-295 CNS it was 101%; with SF-539 CNS, 88.1%; in the assay on UACC-257 melanoma, 112%. For the same compound, the growth in the assay with M14 melanoma is 109%.
For `Cc1ccc2[nH]c(=S)n(-c3ccc(S(=O)(=O)Nc4ccc(Cl)nn4)cc3)c(=O)c2c1`, the growth in the assay with NCI-H23 lung is 101%; with NCI-H226 lung, 98.9%; in the assay on NCI-H322M lung it was 110%; with HOP-62 NSCLC, 104%; in the assay with NCI-H460 lung, 104%; in the assay with HOP-92 NSCLC, 104%. Also, the growth in the assay on NCI-H522 lung was 92.5%; in the assay on A549/ATCC NSCLC, 103%; with 786-0 renal it was 60.7%; in the assay on COLO 205 colon, 110%; with DU-145 prostate, 109%; with K-562 leukemia, 102%. The growth was 101% in the assay on MALME-3M melanoma; 101% in the assay with MDA-MB-231 breast; 101% in the assay with SF-268 CNS; 104% in the assay on SF-295 CNS; 95.6% with SF-539 CNS; 99.7% with UACC-257 melanoma. Moreover, in the assay with M14 melanoma, the growth is -69.5% (active).
With `COc1ccc(NS(=O)(=O)c2ccc(C)cc2)c([N+](=O)[O-])c1`, the growth with NCI-H23 lung was 96.6%; with NCI-H226 lung, 90.8%; in the assay on NCI-H322M lung it was 94%; with HOP-62 NSCLC, 97.3%; with NCI-H460 lung, 106%; in the assay with HOP-92 NSCLC, 83.5%. In addition, the growth in the assay with NCI-H522 lung is 87.9%; in the assay with A549/ATCC NSCLC, 99.7%; in the assay with 786-0 renal it was 107%; in the assay with COLO 205 colon, 112%; with DU-145 prostate, 111%; in the assay with K-562 leukemia, 93.2%. For the same compound, the growth with MALME-3M melanoma was 96.2%; in the assay with MDA-MB-231 breast, 96%; in the assay with SF-268 CNS it was 101%; with SF-295 CNS, 110%; in the assay with SF-539 CNS it was 110%; in the assay with UACC-257 melanoma, 98.7%. Also, in the assay on M14 melanoma, the growth is 109%.
With `CC(=O)Nc1ccc(C(=O)Nc2cc(-c3ccccc3)ccc2N)cc1`, the growth is 86.4% with NCI-H23 lung; 124% in the assay with NCI-H226 lung; 79.5% in the assay with NCI-H322M lung; 67.7% in the assay on HOP-62 NSCLC; 59.7% in the assay with NCI-H460 lung; 69.2% in the assay with HOP-92 NSCLC. In addition, the growth in the assay with NCI-H522 lung was 55.6%; in the assay on A549/ATCC NSCLC it was 74.2%; with 786-0 renal, 97.9%; with COLO 205 colon it was 35.5%; with DU-145 prostate, 73.2%; with K-562 leukemia, 39.2%. For the same compound, the growth with MALME-3M melanoma was 80.6%; in the assay on MDA-MB-231 breast it was 92.5%; with SF-268 CNS, 68.2%; in the assay with SF-295 CNS it was 58.7%; with SF-539 CNS, 81%; with UACC-257 melanoma, 72.6%. Also, the growth in the assay on M14 melanoma is 77.3%.
